Assay results: paper PMC7862700, “An all-to-all approach to the identification of sequence-specific readers for epigenetic DNA modifications on cytosine”

Columns and labels:
Assay in all cases: DAPPL (digital affinity profiling via proximity ligation, sequencing); 10 mM Tris-HCl pH 7.5, 50 mM NaCl, 1 mM DTT, 4% glycerol, room temperature, 30 min; GST-TFs on glutathione beads, 16-mer random dsDNA library, 0.1% formaldehyde crosslink after washing; high values mean tight binding
Details in all cases: protein: recombinant; tags: N-terminal GST; dsDNA, one strand shown
[1] = target: T1, GABPA (Homo sapiens, UniProt Q06546 1-454)
T1 sequence: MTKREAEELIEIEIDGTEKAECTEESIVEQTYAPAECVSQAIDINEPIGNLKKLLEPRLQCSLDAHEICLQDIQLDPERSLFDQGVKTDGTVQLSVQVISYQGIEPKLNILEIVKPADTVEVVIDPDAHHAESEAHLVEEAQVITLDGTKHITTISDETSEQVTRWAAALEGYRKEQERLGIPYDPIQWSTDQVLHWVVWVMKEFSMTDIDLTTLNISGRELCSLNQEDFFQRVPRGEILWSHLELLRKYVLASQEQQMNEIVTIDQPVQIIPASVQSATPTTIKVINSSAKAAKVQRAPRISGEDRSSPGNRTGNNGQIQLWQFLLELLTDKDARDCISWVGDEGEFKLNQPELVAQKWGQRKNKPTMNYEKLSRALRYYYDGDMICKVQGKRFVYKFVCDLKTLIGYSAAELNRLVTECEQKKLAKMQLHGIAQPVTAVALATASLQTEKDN
Summary of the method: (§1)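 Sequencing on an Illumina NextSeq500 followed washing, crosslinking with 0.1% formaldehyde, proximity ligation (BsaI/T4 ligase, 1 h, 37 °C) and PCR amplification of pools that had been incubated for 30 min at room temperature with 200 nmole of a random double-stranded 16-mer DNA library in Tris/NaCl/DTT/glycerol buffer. Each pool held DNA-barcoded human transcription factors, expressed in yeast as GST fusions and captured on glutathione beads, plus a tag-only sample. Binding signal is a hexamer's read frequency for a factor divided by its frequency in the tag-only sample.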

[2] = target: ELF1 (Homo sapiens, UniProt P32519 1-619)
Chain of ELF1 (P32519 whole entry): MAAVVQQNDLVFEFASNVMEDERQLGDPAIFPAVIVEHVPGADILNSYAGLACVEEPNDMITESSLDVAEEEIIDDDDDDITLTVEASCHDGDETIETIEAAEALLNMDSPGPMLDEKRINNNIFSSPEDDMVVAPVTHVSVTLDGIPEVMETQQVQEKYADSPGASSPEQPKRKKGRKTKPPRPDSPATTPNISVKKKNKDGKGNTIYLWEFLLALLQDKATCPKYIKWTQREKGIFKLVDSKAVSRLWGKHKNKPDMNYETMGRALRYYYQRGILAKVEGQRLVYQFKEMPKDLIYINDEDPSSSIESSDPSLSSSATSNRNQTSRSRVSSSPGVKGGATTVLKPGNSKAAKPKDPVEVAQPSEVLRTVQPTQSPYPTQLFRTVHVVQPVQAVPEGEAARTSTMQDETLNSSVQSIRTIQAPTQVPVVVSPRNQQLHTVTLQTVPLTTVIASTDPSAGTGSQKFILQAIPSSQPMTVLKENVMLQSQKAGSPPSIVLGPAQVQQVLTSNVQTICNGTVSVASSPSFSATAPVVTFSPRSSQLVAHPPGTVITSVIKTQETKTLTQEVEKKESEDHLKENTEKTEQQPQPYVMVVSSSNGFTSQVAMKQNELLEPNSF
Summary of the method: as §1

[3] = target: T2, EHF (Homo sapiens, UniProt Q9NZC4 1-300)
T2 sequence: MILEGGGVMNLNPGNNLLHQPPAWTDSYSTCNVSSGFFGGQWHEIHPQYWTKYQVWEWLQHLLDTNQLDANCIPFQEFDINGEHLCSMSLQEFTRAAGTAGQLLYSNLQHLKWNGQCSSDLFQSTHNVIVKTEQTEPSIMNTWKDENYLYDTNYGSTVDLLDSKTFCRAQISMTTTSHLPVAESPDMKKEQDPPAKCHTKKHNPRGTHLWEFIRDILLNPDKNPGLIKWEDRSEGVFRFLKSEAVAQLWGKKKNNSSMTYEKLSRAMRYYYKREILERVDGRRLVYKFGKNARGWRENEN
Summary of the method: as §1

[4] = target: SPIB (Homo sapiens, UniProt Q01892 1-262)
Chain of SPIB (Q01892 whole entry): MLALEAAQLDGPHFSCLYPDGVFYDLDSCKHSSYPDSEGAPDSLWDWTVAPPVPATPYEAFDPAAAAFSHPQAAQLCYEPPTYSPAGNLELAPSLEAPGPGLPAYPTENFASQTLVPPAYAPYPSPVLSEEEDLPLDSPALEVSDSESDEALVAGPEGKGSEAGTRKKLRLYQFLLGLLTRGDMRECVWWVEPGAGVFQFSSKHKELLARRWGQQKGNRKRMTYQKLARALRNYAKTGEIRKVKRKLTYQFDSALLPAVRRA
Summary of the method: as §1

[5] = target: T3, FEV (Homo sapiens, UniProt Q99581 1-238)
T3 sequence: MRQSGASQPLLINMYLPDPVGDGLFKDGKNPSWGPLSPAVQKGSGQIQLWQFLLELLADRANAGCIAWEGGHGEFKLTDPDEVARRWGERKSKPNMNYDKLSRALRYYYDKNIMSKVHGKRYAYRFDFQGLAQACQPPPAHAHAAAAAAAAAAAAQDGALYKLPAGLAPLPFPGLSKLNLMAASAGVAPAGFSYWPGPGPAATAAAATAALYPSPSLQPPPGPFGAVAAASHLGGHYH
Summary of the method: as §1

[6] = target: ETV5 (Homo sapiens, UniProt P41161 1-510)
Chain of ETV5 (P41161 whole entry): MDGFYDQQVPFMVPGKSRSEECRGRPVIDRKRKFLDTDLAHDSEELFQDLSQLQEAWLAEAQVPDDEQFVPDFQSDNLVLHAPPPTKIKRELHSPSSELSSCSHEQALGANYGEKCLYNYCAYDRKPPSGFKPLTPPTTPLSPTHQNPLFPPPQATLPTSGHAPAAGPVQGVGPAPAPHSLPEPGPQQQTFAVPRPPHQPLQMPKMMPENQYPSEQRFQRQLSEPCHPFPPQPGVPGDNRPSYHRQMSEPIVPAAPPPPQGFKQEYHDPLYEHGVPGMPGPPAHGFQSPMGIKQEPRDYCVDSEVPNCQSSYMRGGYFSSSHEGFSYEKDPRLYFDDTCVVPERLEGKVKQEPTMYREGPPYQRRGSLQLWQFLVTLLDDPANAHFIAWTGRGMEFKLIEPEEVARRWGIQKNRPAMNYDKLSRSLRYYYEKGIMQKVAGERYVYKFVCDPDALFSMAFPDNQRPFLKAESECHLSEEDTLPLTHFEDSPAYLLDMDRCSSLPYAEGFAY
Summary of the method: as §1

[7] = target: ELF4 (Homo sapiens, UniProt Q99607 1-663)
Chain of ELF4 (Q99607 whole entry): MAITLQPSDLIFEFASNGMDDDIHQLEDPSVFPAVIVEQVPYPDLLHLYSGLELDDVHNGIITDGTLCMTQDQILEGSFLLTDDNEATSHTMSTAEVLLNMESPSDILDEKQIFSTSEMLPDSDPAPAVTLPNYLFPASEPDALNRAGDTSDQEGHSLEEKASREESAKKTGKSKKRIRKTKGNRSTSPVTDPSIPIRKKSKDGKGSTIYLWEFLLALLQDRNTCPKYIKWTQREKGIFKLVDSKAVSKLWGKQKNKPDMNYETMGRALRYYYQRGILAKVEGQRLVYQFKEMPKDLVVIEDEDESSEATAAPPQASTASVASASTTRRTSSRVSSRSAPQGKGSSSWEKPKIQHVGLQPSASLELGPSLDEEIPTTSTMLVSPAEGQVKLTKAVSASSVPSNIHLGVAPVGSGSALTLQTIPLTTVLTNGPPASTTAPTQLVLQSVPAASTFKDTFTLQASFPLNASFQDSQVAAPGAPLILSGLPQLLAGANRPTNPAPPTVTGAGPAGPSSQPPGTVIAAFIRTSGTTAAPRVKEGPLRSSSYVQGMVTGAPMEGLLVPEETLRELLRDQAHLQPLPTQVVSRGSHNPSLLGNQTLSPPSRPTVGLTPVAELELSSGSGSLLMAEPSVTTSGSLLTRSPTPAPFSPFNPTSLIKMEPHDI
Summary of the method: as §1

[8] = target: T4, ELK4 (Homo sapiens, UniProt P28324-2 1-405)
T4 sequence: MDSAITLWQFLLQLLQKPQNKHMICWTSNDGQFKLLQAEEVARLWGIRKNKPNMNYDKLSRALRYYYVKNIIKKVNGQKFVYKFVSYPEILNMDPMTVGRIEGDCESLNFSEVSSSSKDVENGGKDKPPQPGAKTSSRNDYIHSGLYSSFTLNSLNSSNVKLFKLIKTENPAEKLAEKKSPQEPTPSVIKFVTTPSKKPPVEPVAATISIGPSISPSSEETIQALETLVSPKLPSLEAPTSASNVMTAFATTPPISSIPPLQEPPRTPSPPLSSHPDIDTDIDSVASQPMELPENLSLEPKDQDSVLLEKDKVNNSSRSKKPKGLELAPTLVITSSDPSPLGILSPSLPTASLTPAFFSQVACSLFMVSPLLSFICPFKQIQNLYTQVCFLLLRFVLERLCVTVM
Summary of the method: as §1

[9] = target: T5, ETV2 (Homo sapiens, UniProt O00321 1-342)
T5 sequence: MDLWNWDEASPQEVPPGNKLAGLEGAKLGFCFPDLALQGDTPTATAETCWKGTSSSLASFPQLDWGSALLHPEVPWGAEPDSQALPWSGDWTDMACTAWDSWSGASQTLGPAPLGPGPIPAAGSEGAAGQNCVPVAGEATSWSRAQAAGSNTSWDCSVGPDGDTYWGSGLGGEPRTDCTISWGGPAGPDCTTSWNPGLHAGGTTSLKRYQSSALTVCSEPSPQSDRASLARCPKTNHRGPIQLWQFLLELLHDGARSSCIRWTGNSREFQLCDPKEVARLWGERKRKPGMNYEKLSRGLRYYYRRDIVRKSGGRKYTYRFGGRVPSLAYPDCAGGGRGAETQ
Summary of the method: as §1

[10] = target: ETV1 (Homo sapiens, UniProt P50549 1-477)
Chain of ETV1 (P50549 whole entry): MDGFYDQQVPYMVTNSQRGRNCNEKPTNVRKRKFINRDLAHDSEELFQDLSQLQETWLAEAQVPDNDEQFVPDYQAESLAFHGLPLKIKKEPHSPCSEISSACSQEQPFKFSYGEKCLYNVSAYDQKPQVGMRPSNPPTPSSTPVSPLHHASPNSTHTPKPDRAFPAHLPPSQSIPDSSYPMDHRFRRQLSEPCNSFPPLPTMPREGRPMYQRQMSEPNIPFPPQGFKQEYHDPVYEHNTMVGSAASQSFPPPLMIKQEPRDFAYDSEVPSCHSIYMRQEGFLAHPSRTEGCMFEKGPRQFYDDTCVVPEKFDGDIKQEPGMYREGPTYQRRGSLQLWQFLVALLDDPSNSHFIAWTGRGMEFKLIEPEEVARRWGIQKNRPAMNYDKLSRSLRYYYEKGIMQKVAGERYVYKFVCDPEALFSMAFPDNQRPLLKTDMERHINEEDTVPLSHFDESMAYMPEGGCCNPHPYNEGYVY
Summary of the method: as §1

[11] = target: T6, ERF (Homo sapiens, UniProt P50548 1-548)
T6 sequence: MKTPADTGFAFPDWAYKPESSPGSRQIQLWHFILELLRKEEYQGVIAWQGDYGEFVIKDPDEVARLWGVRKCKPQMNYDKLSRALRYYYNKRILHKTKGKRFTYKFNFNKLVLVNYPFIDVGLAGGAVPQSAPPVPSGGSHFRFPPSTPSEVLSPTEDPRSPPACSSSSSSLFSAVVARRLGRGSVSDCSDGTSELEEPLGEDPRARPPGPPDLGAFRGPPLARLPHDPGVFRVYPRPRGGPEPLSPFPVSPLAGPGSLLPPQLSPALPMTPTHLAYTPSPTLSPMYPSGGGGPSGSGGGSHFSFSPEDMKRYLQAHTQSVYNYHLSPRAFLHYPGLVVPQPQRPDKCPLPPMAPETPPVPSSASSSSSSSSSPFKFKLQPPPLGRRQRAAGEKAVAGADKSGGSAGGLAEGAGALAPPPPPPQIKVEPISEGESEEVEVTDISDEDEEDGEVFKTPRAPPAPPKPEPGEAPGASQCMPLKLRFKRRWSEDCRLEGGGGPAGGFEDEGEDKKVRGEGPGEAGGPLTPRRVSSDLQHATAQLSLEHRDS
Summary of the method: as §1

[12] = target: T7, ETS2 (Homo sapiens, UniProt P15036 1-469)
T7 sequence: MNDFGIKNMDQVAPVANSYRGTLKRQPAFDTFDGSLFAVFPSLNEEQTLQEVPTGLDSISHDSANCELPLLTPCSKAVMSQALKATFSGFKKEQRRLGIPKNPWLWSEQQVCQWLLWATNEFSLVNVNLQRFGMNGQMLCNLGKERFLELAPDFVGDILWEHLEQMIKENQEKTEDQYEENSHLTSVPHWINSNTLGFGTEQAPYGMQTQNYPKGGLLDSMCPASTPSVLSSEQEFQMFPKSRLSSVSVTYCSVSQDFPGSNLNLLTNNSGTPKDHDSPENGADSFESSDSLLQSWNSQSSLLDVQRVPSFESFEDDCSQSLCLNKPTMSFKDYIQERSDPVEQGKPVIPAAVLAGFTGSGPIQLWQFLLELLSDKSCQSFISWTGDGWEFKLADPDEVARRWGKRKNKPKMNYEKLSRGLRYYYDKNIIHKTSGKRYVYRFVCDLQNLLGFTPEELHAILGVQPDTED
Summary of the method: as §1

[13] = target: T8, SPDEF (Homo sapiens, UniProt O95238 1-335)
T8 sequence: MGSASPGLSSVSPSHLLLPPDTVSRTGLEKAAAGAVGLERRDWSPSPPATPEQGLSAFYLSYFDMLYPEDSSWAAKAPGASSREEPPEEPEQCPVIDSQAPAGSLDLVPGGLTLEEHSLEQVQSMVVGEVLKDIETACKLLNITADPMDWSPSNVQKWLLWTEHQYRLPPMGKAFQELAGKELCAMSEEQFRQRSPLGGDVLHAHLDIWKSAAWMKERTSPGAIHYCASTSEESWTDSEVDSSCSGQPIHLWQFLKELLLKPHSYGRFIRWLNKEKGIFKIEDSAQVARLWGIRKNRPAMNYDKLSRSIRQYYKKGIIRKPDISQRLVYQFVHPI
Summary of the method: as §1

[14] = target: T9, ETV7 (Homo sapiens, UniProt Q9Y603 1-341)
T9 sequence: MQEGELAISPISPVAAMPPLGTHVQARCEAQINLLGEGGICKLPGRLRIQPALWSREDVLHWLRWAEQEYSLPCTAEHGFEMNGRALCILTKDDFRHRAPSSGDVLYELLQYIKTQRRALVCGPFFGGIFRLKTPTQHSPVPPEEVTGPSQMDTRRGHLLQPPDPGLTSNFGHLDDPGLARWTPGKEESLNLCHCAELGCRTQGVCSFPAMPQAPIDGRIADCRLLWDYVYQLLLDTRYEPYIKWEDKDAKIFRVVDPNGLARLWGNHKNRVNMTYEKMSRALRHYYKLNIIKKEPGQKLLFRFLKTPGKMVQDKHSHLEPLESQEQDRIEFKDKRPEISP
Summary of the method: as §1

[15] = target: T10, ETV3 (Homo sapiens, UniProt P41162-2 1-143)
T10 sequence: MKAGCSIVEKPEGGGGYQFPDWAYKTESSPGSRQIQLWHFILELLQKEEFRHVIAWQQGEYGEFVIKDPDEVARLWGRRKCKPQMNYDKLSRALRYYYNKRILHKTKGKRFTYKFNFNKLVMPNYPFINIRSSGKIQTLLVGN
Summary of the method: as §1

[16] = target: ETV6 (Homo sapiens, UniProt P41212 1-452)
Chain of ETV6 (P41212 whole entry): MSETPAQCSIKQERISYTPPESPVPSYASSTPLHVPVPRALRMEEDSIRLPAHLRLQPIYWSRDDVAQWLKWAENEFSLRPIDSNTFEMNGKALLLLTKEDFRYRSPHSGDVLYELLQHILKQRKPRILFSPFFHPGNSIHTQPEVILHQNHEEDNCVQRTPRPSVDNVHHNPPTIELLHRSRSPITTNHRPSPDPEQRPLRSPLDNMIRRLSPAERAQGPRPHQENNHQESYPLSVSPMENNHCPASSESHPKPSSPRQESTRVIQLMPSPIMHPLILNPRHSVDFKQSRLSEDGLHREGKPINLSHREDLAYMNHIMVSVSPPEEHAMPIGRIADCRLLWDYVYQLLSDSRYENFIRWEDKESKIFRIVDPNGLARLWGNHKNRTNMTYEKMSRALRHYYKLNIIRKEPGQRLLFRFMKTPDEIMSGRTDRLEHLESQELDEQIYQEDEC
Summary of the method: as §1

Q: What does the source list for GTAACC?
A: binding signal [1]: 1.01 fold enrichment (6-mer frequency, TF over GST control); binding signal [2]: 1.05 fold enrichment (6-mer frequency, TF over GST control); binding signal [3]: 1.11 fold enrichment (6-mer frequency, TF over GST control); binding signal [4]: 1.1 fold enrichment (6-mer frequency, TF over GST control); binding signal [5]: 1.04 fold enrichment (6-mer frequency, TF over GST control); binding signal [6]: 1.05 fold enrichment (6-mer frequency, TF over GST control); binding signal [7]: 1.05 fold enrichment (6-mer frequency, TF over GST control); binding signal [8]: 1.02 fold enrichment (6-mer frequency, TF over GST control); binding signal [9]: 1.06 fold enrichment (6-mer frequency, TF over GST control); binding signal [10]: 1.09 fold enrichment (6-mer frequency, TF over GST control); binding signal [11]: 1.11 fold enrichment (6-mer frequency, TF over GST control); binding signal [12]: 1.1 fold enrichment (6-mer frequency, TF over GST control); binding signal [13]: 1.03 fold enrichment (6-mer frequency, TF over GST control); binding signal [14]: 1.07 fold enrichment (6-mer frequency, TF over GST control); binding signal [15]: 1.13 fold enrichment (6-mer frequency, TF over GST control); binding signal [16]: 1.07 fold enrichment (6-mer frequency, TF over GST control)
